Measured values taken from the supplement of paper PMC11732987, “Enantioselective OTUD7B fragment discovery through chemoproteomics screening and high-throughput optimisation” (Communications Chemistry, 2025).

Columns and labels:
Assay in all cases: log2 ratio of Biotin-Ahx-Ub-VS probe labelling (fragment/DMSO); higher = less target engagement (more negative = stronger competition), active = hit call of the paper (q ≤ 0.05, log2 ratio ≤ -1)
Conditions in all cases: compound concentration: 200 uM; treatment time: 3 h
[1] = target: T1, USP19 (UniProt O94966)
T1 sequence (whole entry): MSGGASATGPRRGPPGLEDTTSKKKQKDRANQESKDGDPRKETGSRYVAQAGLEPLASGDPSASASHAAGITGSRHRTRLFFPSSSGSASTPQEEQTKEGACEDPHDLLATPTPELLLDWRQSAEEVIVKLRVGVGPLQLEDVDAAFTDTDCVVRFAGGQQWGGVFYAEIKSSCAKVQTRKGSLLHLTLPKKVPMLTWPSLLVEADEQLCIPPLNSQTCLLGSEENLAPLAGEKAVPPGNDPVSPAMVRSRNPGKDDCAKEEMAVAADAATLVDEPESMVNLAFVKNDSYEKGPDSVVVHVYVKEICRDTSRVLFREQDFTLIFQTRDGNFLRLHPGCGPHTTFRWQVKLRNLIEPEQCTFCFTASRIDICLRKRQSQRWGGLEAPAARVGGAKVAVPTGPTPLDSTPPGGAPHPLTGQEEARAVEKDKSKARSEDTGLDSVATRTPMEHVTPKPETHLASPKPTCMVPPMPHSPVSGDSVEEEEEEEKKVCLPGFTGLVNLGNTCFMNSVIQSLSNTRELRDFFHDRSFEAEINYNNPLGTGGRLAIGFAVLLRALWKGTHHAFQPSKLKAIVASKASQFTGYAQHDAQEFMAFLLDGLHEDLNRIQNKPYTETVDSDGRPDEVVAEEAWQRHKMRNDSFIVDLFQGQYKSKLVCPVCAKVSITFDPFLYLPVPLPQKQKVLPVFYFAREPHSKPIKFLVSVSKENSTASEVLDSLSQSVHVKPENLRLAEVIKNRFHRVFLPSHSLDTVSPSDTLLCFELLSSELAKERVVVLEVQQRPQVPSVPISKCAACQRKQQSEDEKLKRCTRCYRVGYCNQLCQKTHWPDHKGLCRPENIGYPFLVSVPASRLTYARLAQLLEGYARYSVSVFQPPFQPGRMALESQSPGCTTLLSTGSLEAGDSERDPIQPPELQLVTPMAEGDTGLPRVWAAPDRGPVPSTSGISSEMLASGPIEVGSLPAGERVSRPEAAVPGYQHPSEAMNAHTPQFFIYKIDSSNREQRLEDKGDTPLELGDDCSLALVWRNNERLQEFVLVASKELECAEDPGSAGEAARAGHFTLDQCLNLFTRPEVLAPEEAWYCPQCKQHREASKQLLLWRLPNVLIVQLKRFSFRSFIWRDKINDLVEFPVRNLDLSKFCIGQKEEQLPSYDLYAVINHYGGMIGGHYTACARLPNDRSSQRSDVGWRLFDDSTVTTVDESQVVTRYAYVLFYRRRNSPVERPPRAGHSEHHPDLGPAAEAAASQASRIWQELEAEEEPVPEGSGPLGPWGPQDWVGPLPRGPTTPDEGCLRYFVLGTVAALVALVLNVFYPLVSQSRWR
In short: (§1)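 HEK293T lysate in Tris/CHAPS/IGEPAL buffer with protease inhibitors (495 µg per sample) was given fragment at 200 µM or vehicle for 3 h, in triplicate. It then received Biotin-Ahx-Ub-VS at 0.5 µM final for 1 h. Labelled DUBs were NeutrAvidin-enriched, digested with LysC and trypsin, and run by diaPASEF LC-MS/MS. Values are average log2 fragment/vehicle ratios by unpaired t-test on global-median-normalised Spectronaut quantities of proteins with ≥2 unique peptides.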

[2] = target: USP24 (UniProt Q9UPU5)
USP24, sequence (Q9UPU5 whole entry): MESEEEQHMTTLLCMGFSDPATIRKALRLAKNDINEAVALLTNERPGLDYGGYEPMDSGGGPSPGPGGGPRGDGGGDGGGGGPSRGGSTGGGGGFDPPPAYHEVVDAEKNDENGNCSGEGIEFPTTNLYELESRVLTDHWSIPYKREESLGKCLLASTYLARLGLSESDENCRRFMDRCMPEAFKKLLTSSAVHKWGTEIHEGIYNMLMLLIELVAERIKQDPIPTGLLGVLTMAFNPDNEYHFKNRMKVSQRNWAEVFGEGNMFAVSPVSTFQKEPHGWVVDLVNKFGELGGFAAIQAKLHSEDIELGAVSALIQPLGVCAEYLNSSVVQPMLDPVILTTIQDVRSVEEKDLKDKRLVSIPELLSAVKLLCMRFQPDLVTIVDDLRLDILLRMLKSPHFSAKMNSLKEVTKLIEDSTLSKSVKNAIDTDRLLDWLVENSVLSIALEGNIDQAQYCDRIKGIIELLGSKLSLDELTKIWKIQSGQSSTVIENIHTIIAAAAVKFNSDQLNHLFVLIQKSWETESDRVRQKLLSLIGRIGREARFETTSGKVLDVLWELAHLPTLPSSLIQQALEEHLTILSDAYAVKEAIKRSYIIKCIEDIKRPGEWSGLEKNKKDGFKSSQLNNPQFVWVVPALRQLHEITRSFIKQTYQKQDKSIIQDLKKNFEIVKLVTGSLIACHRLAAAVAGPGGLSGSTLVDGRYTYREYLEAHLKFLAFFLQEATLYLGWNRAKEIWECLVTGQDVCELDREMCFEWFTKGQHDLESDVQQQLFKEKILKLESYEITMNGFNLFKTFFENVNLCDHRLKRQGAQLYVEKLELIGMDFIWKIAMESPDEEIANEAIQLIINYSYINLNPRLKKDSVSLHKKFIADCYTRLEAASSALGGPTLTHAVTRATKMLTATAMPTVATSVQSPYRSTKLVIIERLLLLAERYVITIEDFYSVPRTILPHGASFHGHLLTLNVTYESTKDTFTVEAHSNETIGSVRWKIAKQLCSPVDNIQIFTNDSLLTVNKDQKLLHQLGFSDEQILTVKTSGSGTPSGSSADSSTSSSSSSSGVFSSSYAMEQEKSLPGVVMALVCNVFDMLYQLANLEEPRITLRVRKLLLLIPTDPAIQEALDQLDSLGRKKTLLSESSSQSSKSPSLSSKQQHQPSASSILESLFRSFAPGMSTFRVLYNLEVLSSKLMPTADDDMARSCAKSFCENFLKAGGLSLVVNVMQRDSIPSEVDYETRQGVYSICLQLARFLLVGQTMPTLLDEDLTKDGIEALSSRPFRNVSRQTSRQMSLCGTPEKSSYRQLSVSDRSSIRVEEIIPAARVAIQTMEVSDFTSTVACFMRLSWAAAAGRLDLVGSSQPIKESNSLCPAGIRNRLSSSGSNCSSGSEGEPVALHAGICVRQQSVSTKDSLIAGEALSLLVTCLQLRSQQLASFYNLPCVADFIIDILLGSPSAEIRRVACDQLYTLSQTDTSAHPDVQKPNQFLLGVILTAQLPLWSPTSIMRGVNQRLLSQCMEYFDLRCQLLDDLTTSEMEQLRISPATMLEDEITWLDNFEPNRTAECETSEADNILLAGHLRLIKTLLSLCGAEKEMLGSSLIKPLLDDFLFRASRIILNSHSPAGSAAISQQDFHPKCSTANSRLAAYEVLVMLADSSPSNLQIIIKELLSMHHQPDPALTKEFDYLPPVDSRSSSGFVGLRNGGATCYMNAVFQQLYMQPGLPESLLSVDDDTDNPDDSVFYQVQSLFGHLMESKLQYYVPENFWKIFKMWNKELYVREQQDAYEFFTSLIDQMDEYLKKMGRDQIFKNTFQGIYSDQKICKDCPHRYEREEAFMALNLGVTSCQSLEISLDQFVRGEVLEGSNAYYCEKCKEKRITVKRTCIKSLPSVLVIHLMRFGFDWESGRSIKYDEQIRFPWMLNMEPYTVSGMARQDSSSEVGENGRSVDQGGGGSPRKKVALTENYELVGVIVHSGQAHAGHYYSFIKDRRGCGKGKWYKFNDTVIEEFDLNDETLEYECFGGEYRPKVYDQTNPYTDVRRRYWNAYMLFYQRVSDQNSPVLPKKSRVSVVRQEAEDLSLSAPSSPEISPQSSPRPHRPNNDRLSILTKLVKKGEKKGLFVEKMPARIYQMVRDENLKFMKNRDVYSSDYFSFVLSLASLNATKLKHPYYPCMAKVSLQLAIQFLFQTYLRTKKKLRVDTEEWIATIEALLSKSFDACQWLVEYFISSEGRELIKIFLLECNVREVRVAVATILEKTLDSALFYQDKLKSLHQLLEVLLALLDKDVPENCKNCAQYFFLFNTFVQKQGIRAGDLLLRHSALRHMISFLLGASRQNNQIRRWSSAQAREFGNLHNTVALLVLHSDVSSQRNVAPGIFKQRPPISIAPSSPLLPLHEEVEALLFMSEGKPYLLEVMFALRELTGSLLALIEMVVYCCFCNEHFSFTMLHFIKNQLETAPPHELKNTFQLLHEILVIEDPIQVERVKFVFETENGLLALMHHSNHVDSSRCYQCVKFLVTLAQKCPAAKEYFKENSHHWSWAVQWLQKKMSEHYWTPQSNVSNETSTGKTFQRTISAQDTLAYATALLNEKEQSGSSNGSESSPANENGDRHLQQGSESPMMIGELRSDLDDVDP
In short: as §1

[3] = target: T2, USP25 (UniProt Q9UHP3)
T2 sequence (whole entry): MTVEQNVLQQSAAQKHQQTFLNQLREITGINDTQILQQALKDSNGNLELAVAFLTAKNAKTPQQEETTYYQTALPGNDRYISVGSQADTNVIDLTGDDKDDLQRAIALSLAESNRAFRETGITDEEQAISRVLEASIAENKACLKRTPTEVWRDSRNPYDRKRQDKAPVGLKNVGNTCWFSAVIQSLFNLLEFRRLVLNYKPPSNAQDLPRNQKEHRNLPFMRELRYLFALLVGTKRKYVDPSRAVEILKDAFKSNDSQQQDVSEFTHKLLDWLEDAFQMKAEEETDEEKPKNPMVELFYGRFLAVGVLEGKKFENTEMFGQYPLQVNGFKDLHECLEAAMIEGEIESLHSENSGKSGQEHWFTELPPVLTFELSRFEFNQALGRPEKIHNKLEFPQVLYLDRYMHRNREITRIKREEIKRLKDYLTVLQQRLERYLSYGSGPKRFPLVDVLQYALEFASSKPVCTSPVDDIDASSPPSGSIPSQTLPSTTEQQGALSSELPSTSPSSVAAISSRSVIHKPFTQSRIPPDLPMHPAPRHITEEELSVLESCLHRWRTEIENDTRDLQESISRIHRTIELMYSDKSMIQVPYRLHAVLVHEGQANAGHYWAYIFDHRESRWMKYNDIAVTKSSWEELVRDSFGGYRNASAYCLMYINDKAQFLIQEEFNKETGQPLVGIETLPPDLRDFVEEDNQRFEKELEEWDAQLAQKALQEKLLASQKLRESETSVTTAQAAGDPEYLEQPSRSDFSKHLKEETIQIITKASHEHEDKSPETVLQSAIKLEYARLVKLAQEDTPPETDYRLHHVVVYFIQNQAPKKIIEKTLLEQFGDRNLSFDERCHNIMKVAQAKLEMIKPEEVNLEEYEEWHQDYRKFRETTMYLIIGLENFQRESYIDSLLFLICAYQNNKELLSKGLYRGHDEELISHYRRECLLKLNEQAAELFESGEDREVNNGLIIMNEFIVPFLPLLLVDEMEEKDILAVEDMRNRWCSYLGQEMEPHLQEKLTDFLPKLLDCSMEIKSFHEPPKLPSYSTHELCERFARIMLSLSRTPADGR
In short: as §1

[4] = target: T3, USP28 (UniProt Q96RU2)
T3 sequence (whole entry): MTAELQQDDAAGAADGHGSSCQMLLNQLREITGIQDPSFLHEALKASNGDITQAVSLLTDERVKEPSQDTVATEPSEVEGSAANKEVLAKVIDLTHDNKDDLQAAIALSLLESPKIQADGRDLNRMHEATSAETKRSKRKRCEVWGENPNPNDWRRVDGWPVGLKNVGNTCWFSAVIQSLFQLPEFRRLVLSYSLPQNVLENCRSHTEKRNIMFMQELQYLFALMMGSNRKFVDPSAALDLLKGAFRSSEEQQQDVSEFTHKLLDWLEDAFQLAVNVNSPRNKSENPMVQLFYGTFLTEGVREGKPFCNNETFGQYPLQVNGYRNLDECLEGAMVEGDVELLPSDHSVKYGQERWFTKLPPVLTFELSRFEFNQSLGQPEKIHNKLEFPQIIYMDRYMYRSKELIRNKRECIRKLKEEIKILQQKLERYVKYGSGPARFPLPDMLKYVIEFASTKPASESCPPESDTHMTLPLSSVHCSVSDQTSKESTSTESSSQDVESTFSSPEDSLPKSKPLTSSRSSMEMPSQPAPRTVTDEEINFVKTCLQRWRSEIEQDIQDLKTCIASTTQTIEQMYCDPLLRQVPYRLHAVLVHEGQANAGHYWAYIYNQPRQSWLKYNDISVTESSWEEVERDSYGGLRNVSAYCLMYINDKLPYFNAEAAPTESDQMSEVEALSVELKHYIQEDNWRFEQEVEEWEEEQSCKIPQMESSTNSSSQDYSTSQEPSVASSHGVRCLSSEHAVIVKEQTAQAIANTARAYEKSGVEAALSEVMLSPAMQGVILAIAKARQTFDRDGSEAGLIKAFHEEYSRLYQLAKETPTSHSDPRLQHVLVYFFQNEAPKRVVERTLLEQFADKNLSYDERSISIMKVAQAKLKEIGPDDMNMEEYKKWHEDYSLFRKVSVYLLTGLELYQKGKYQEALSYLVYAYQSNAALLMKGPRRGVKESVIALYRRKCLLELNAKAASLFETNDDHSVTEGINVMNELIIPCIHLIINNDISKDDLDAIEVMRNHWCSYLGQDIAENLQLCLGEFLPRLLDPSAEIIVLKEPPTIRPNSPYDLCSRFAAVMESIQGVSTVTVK
In short: as §1

Measured: log2 ratio of Biotin-Ahx-Ub-VS probe labelling

O=C(CCl)Nc1cccc(NC(=O)c2ccccc2)c1
inactive: [1] 0.0261 | [2] 0.05 | [3] -0.383 | [4] -0.173
